{
  "source": "PubChem BioAssay AID1259343",
  "about": "(VanderVen Lab, College of Veterinary Medicine, Cornell …, 2017)",
  "note": "Out of some 6,200 compounds screened, about 2,900 (47%) were called active. So high a share suggests a set chosen from earlier hits. The list shows a part of the results. Unmarked numbers belong to inactive results. Rule as the data show it: active = inhibition above about 50%; inactive = the rest.",
  "data": [
    {"assay": "Mycobacterium tuberculosis growth inhibition, primary screen (AID 1259343)", "settings": "inhibition: at 10 µM, active compounds read high; outcome: 10 uM", "values": [
      {"smiles": "O=C1Nc2ccc(Br)cc2C12Nc1ccccc1S2", "note": "(stereo not given)", "inhibition": "5.83%"},
      {"smiles": "N#CCc1cc(-c2ccc(Cl)cc2)on1", "inhibition": "72.6% (active)"},
      {"smiles": "Nc1nc(-c2ccc3c(c2)OCO3)cs1", "inhibition": "-28.1%"},
      {"smiles": "CCc1cc(=O)[nH]c(-n2nc(C)cc2NC(=O)Cc2cccs2)n1", "inhibition": "101% (active)"},
      {"smiles": "O=[N+]([O-])c1cnc(Nc2ccccc2Cl)c([N+](=O)[O-])c1", "inhibition": "-16.6%"},
      {"smiles": "COCc1ccc(CN2CCC(C(=O)Nc3ccc(Oc4ccccc4F)cc3)CC2)o1", "inhibition": "inactive"},
      {"smiles": "CN(C)c1ccc2cc(NC(=O)C3CC(=O)N(C4CCCC4)C3)ccc2n1", "note": "(stereo not given)", "inhibition": "87.7% (active)"},
      {"smiles": "CC(CCC(=O)O)[C@H]1CCC2C3CC[C@@H]4C[C@H](O)CC[C@]4(C)C3C=C[C@@]21C", "note": "(stereo not given in full)", "inhibition": "34.3%"},
      {"smiles": "COc1ccc(NC(C)c2nc(C)no2)cc1Cl", "note": "(stereo not given)", "inhibition": "57.6% (active)"},
      {"smiles": "O=S(=O)(Nc1cccc(C2OCC(COc3ccc(Cl)cc3)O2)c1)c1ccccc1", "note": "(stereo not given)", "inhibition": "-0.13%"},
      {"smiles": "O=S(=O)(Nc1c(F)cccc1Br)c1cc(Cl)cc(Cl)c1", "inhibition": "87.1% (active)"},
      {"smiles": "CC(C)c1ccc(/C=N\\Nc2ncnc3nc[nH]c23)cc1", "inhibition": "58.7% (active)"},
      {"smiles": "O=c1c(Cl)c(Cl)cnn1-c1ccc(NC2CC2)c(Cl)c1", "inhibition": "91.2% (active)"},
      {"smiles": "CCc1ccc(S(=O)(=O)c2cnc3ccc(C)cc3c2N2CCC3(CC2)OCCO3)cc1", "inhibition": "67.2% (active)"},
      {"smiles": "COc1ccc2c(=O)c3c(oc2c1)C(=O)N(c1nccs1)C3c1ccc(C(C)(C)C)cc1", "note": "(stereo not given)", "inhibition": "5.45%"},
      {"smiles": "Cc1nn2c(nc(NC3CCCC3)c3ccccc32)c1Cl", "inhibition": "13.2%"},
      {"smiles": "O=S1(=O)CCN2N=C(SCc3ccc(Cl)cc3)SC2=N1", "inhibition": "2.87%"},
      {"smiles": "O=C(CN1CCc2ccccc21)NC(=O)NCc1ccccc1", "inhibition": "20.7%"},
      {"smiles": "COc1ccc(N=Cc2cc([N+](=O)[O-])ccc2OC(F)F)cc1", "inhibition": "79.9% (active)"},
      {"smiles": "Cc1csc2cc(C(=O)NC3CC(C)CC(C)(C)C3)cnc12", "note": "(stereo not given)", "inhibition": "41%"},
      {"smiles": "CN(Cc1ccccc1C(F)(F)F)c1ncc(C(N)=O)cc1Cl", "inhibition": "39.2%"},
      {"smiles": "CC(NC(=O)c1cc(C2CC2)on1)c1cc(Cl)ccc1Cl", "note": "(stereo not given)", "inhibition": "56.5% (active)"},
      {"smiles": "CCCCc1nnc(-c2cc3ccccc3[nH]2)o1", "inhibition": "18.4%"},
      {"smiles": "Cc1ccc(Nc2nc(C)c([N+](=O)[O-])c(N3CCOCC3)n2)c(C)c1", "inhibition": "2.59%"},
      {"smiles": "Fc1cccc(CN2CCN(Cc3ccc(-c4ccccc4)nc3)CC2)c1", "inhibition": "27.7%"},
      {"smiles": "Cc1oc(-c2ccc(C(F)(F)F)cc2)nc1CN(C)CC1COc2ccccc2O1", "note": "(stereo not given)", "inhibition": "53.7% (active)"},
      {"smiles": "Cc1c(C(=O)NCc2ccc(Cl)c(Cl)c2)sc(=O)n1Cc1ccc(F)cc1", "inhibition": "17.9%"},
      {"smiles": "C=CCN(C(=O)c1ccc(-c2ccc3c(c2)OCCO3)s1)C1CCCCC1", "inhibition": "45.7%"},
      {"smiles": "COc1ccc(OC)c(C(=O)c2coc3ccc(OC)cc23)c1", "inhibition": "17.3%"},
      {"smiles": "Cc1nc2sc3c(c2c(=O)o1)CCCCC3", "inhibition": "102% (active)"},
      {"smiles": "CCCCc1ccc(NC(=O)CNc2ccccc2C(C)=O)cc1", "inhibition": "90.7% (active)"},
      {"smiles": "Cc1nc(CNc2ccc3c(c2)CCN3C(=O)OC(C)(C)C)cs1", "inhibition": "29.2%"},
      {"smiles": "Cn1c(SCC(N)=O)nc2scc(-c3ccc(F)cc3)c2c1=O", "inhibition": "66.5% (active)"},
      {"smiles": "CC1CCc2c(sc3nc(CN(Cc4ccccc4)CC(O)COCc4ccccc4)[nH]c(=O)c23)C1", "note": "(stereo not given)", "inhibition": "17.2%"},
      {"smiles": "Clc1ccc(CSc2nnc(-c3ccco3)o2)c(Cl)c1", "inhibition": "-6.93%"},
      {"smiles": "CN1CCC(=C2c3ccccc3Sc3ccccc32)CC1", "inhibition": "60.1% (active)"},
      {"smiles": "CC(C)NC(=O)CSc1nnc(Nc2ccccc2Cl)s1", "inhibition": "78.8% (active)"},
      {"smiles": "Cc1ccccc1C1(O)CCN(C(=O)CCC2CCCC2)C1", "note": "(stereo not given)", "inhibition": "68% (active)"},
      {"smiles": "C(=NNC1=Nc2cccc3cccc1c23)c1ccccc1", "inhibition": "15.1%"},
      {"smiles": "COCC1(NC(=O)Nc2nc(-c3ccccc3)ns2)CCCC1", "inhibition": "5.18%"},
      {"smiles": "Fc1ccc(-c2csc(SCc3nnc(-c4ccc(F)cc4)o3)n2)cc1", "inhibition": "69.3% (active)"},
      {"smiles": "C#CCN(C)C(=O)c1ccc(-c2cccc(C(F)(F)F)c2)s1", "inhibition": "23.8%"},
      {"smiles": "O=C(Nc1cc(C(F)(F)F)no1)c1ccc(Cl)cc1F", "inhibition": "97.8% (active)"},
      {"smiles": "O=C(NCC1COc2ccccc2O1)N1CCN(c2ccc(F)cc2)CC1", "note": "(stereo not given)", "inhibition": "26.7%"},
      {"smiles": "O=S(=O)(NC(C1CC1)C1CC1)c1cccc(Br)c1", "inhibition": "14.3%"},
      {"smiles": "COCCCC1CCN(Cc2nc(Cc3ccccc3Cl)no2)CC1", "inhibition": "29.1%"},
      {"smiles": "CN1N=C(CC(=O)Nc2ccc(-n3nccc3C(F)(F)F)cc2)CC1=O", "inhibition": "87.8% (active)"},
      {"smiles": "CC(C)(C)C1CCN(c2ncnc(Oc3ccc(F)cc3)c2N)CC1", "inhibition": "25.6%"},
      {"smiles": "CCc1ccc(/C=C/S(=O)(=O)Nc2onc(C)c2C)cc1", "inhibition": "68.3% (active)"},
      {"smiles": "CC(C)(C)CC(C)(C)c1ccc(O)c(Cc2ccc(Cl)cc2Cl)c1", "inhibition": "72.6% (active)"},
      {"smiles": "COc1ccc2cc(CN(C)c3ccc(C#N)cn3)ccc2c1", "inhibition": "19.4%"},
      {"smiles": "CCc1ccc(OCc2ccccc2C(=O)Nc2ccc3nc(C)cc(N)c3c2)cc1", "inhibition": "33.8%"},
      {"smiles": "COc1ccc(-c2noc(COc3cccc4c3OCCO4)n2)cc1", "inhibition": "51.6% (active)"},
      {"smiles": "FC(F)(F)c1cc(NCC2CC2)c2ccccc2n1", "inhibition": "8.13%"},
      {"smiles": "O=C(Nc1ccc2c(c1)CN(Cc1ccc(-n3cccn3)cc1)CC2)c1ccccn1", "inhibition": "inactive"},
      {"smiles": "O=[N+]([O-])c1ccc2[nH]c(=S)sc2c1", "inhibition": "-16.1%"},
      {"smiles": "Cc1nnc(N2C(=O)C(=O)C(=C(O)c3ccc(OC(C)C)cc3)C2c2ccc([N+](=O)[O-])cc2)s1", "note": "(stereo not given)", "inhibition": "35.4%"},
      {"smiles": "CCOC(=O)C1CCN(C2CCN(c3nncc(-c4ccccc4)n3)CC2)CC1", "inhibition": "-15.5%"},
      {"smiles": "CC(NS(=O)(=O)Cc1cccc(C(F)(F)F)c1)c1cccc(Br)c1", "note": "(stereo not given)", "inhibition": "25.3%"},
      {"smiles": "CCOc1ccc(OCCCCOc2ccccc2C(C)=O)cc1", "inhibition": "98% (active)"},
      {"smiles": "O=C(Nc1nc(-c2ccccn2)cs1)c1cccc(N2CCCC2=O)c1", "inhibition": "100% (active)"},
      {"smiles": "Cc1ccc(-c2c[nH]n3c(=O)cc(C(C)(C)C)nc23)cc1", "inhibition": "98.8% (active)"},
      {"smiles": "OCc1ccccc1-c1ccc(-c2nc(CCc3ccccc3)no2)cn1", "inhibition": "75.2% (active)"},
      {"smiles": "O=C(Nc1ccc(Oc2ccccc2)nc1)C1CCN(C(=O)c2cnsn2)CC1", "inhibition": "93.8% (active)"},
      {"smiles": "Cc1ccccc1N1CCN(C(=O)CCc2nnc(CCCc3ccccc3)o2)CC1", "inhibition": "26%"}
    ]}
  ]
}
